The list is not random: actives were taken first. Their share in the collection is about 4.1%.
ssDAF-12 act – activates DAF-12 receptor from parasite S. stercoralis. HEK293 ssDAF-12/GRIP1 lit1-tk-luc reporter, luminescence; % of 3 µM dafachronic acid response. activation, % at 6.8 µM. hit rate 1% among 370,000;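 active = activation above the mean over all tested compounds plus 3 SD, cut at about 0.9% in these data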
hcDAF12 agonist – activates DAF-12 receptor from parasite H. contortus; hit rate 1.4% among 370,000; activation, % at 6.8 µM; AID 652067; HEK293 hcDAF-12 lit1-tk-luc reporter, luminescence; 0% DMSO, 100% Δ7-dafachronic acid;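 active = activation above the mean of all tested compounds plus 3 SD, cut at about 5.5% in these data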
hgDAF12 agonist – activates the H. glycines DAF-12 receptor ligand-binding domain. HEK293 GAL4-hgDAF12 UAS-luciferase reporter, agonist luminescence; normalized to butyrate control. activation, % at 6.8 µM. hit rate 1.8% among 370,000. AID 687014;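 active = activation above a cutoff set at the mean of all screened compounds plus 3 SD, cut at about 10% in these data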
DAX1 inh-1 – DAX1 (NR0B1) inhibition, primary screen; HEK293T StAR-luciferase reporter, SF-1/DAX-1 repression relief; hit rate 1.1% among 370,000; inhibition, % at 6.8 µM;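 active = inhibition above the mean over all tested compounds plus 3 SD, cut at about 3.6% in these data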;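 also: higher inhibition means more luminescence from relief of DAX-1 repression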
DAX1 inh-2 – NR0B1 (DAX1) inhibition | inhibition, % at 6.75 µM | P51843 | HEK293 Gal4-DAX1 luciferase reporter, luminescence | hit rate 0.99% among 340,000 | AID 504766;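 active = inhibition above the mean over all tested compounds plus 3 SD, cut at about 4.2% in these data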;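 also: inhibition shows as a rise in luminescence from relieved DAX1 repression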
LXRb hcDAF ctr – activates human LXR-beta, counter-screen for hcDAF-12 agonists; HEK293 Gal4-LXR tk-luc reporter, luminescence, 24 h; normalized: DMSO 0%, positive control 100%; shares compounds with hcDAF12 agonist; 3,400 tested, under 10 active; AID 743027; activation, % at 6.8 µM;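 active = mean percent activation of the reporter above a cutoff set as the average over tested compounds plus their standard deviation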
Target sequence (P55055 whole entry, looked up, the tested form may be a part): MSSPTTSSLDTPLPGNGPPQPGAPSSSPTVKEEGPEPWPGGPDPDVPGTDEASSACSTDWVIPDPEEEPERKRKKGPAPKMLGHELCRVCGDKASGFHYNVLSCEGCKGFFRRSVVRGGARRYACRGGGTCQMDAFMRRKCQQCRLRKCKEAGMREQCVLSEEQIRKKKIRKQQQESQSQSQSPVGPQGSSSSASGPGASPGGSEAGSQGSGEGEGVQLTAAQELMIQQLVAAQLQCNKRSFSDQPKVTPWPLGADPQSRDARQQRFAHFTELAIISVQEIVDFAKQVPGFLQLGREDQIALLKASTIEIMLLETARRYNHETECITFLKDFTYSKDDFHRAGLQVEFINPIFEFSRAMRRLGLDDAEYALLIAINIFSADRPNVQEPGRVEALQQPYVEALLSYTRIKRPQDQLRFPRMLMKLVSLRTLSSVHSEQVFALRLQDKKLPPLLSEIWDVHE
hcDAF12 ag – confirmation of H. contortus DAF-12 agonists; shares compounds with hcDAF12 agonist; HEK293 hcDAF-12 lit1-tk-luc reporter, luminescence; % of Δ7-dafachronic acid response; activation, % at 6.8 µM; hit rate 61% among 3,400; AID 743032;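 active = mean activation across triplicate tests above the threshold derived from the earlier primary screen, cut at about 5.5% in these data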
A number is an active result; 0 = inactive; - = no result shown.

SMILES	ssDAF-12 act	hcDAF12 agonist	hgDAF12 agonist	DAX1 inh-1	DAX1 inh-2	LXRb hcDAF ctr	hcDAF12 ag
CCc1cccc(NC(=S)Nc2cccc3ccccc23)c1	0	7.4	0	0	0	0	5.9
Cc1cc2nn(-c3ccc(Cl)cc3)nc2cc1N	1.0	9.7	0	0	0	0	13
Cc1cc2c(nc1C)CCCN2S(=O)(=O)c1cccs1	0	0	0	0	-	-	-
Cc1ccccc1-c1nnc(-c2cccs2)o1	1.3	7.7	0	0	0	0	8.6
CCCCN(C)CCCNC(=O)c1cc(Nc2ccc(OC)c(OC)c2)nc2ccccc12	0	7.8	0	0	0	0	0
Cn1c(CNc2ccccc2O)nc2ccccc21	3.0	8.4	0	0	0	0	9.0
c1ccc2c(Cn3ccnc3)c[nH]c2c1	0	8.0	0	0	0	0	0
Cc1ccccc1C1C(C#N)=C(N)N(N(C)C)C2=C1C(=O)CC(C)(C)C2 (stereo unspecified)	0	0	0	0	0	-	-
Cc1ccc(-c2onc3ccc(Br)cc23)cc1	0	0	0	0	0	-	-
CCOc1cccc(NC(=O)/C(C#N)=C\c2cn(CC(=O)O)c3ccccc23)c1	0	6.7	0	0	0	0	0
CCOC(=O)CC(=O)CSc1nc2c(cc1C#N)CCCCCC2	0	0	0	0	0	-	-
O=C(C(=O)N1CCOCC1)c1cn(CC(=O)N2CCc3ccccc3C2)c2ccccc12	0	0	0	0	0	-	-
CC(=O)Nc1ccc(NC(=O)CSc2nnc(-c3cc(C)[nH]n3)n2N)cc1	0	0	0	0	0	-	-
COc1cccc(CNC(=O)[C@H]2CCCN2C(=O)[C@H]2CCCN2C(=O)c2ccc(F)cc2F)c1	0	0	0	0	-	-	-
Cc1cc(C=C2C(=O)c3ccccc3C2=O)c(C)n1C	0	0	0	0	0	-	-
COC(=O)C1=C(Nc2ccccc2NC(=O)c2ccccc2C(=O)O)CSC1	1.7	7.5	0	0	0	0	0
C#CCN1C(=O)[C@]2(NCCc3c2[nH]c2ccc(OC)cc32)c2cc(F)ccc21	0	0	0	0	-	-	-
O=C(Cc1cccs1)Nc1cccc(-c2nc3cc4ccccc4cc3[nH]2)c1	0	9.4	13	0	0	0	0
CCOc1ccc(NC(=O)CN2CCc3ccccc3C2)cc1	0	0	0	0	0	-	-
CC(=O)Nc1ccc(CNc2nc(NC(C)C)nc3cc(-c4ccccc4)sc23)cc1	0	0	0	0	-	-	-
Brc1ccc(-c2csc(-c3ccncc3)n2)cc1	0	0	0	0	0	-	-
COC(=O)c1cc(CNC(=O)c2ccccc2OCc2c(C)noc2C)ccc1OC	0	0	0	0	0	-	-
Nc1nc2ccc(C(=O)Nc3ccccc3)cc2s1	1.9	11	11	0	0	0	7.7
Oc1ccc(/C=N/Nc2ncnc3nc[nH]c23)cc1	0	0	0	0	0	-	-
Cc1cc(C)cc(NC(=O)c2sc3nc4n(c(=O)c3c2C)CCC4)c1	0	0	0	0	0	-	-
SMILES	ssDAF-12 act	hcDAF12 agonist	hgDAF12 agonist	DAX1 inh-1	DAX1 inh-2	LXRb hcDAF ctr	hcDAF12 ag
CC(=O)Nc1ccc(/C(C)=N/NC(=O)c2ccc(F)cc2)cc1	0	0	0	0	0	-	-
O=c1ccc(N=Nc2ccccc2)ccc1O	0	0	0	0	0	-	-
COc1ccc(Nc2nc(-c3cccnc3)cs2)c(OC)c1	0	0	0	0	0	-	-
COc1ccc2oc(=O)c(/C(C)=N/Nc3nc(-c4cc(C)ccc4C)cs3)cc2c1	0	6.7	0	0	0	0	0
COc1ccc(O)c(/C=C(\C#N)C(=O)Nc2ccccn2)c1	0	7.9	0	0	0	0	5.7
O=C1CCC[C@H]2Cc3nc4ccccc4cc3C[C@]23CCCN13	0	0	0	-	-	-	-
N#C/C(=C\c1cn(-c2ccccc2)nc1-c1cc2ccccc2o1)c1nc2ccccc2[nH]1	0	6.6	0	0	0	0	0
CCCCc1c(-c2ccccc2OC)ncn1Cc1ccc(C(C)(C)C)cc1	0	0	0	0	-	-	-

Source: PubChem (The Scripps Research Institute Molecular Screening Center)
